This is an account of results in PubChem BioAssay AID651821 (The Scripps Research Institute Molecular Screening Center, 2012).

Screen size: about 370,000 compounds; about 4,700 (1.3%) were called active. Only a selection was taken, and actives are over-represented in it overall. A number with no mark means an inactive call.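 How the source made its calls: active means inhibition above the plate cutoff, the mean of all test compounds on that plate plus 3 SD (cut at about 35% in these data); inactive means the rest.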

What is called inhibition is the relative decrease from the control value, in per cent.

This assay in a line: binders of r(CAG) RNA repeats, primary screen, biochemical, fluorescence (AID 651821).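 Further: 0% = DMSO alone and 100% = 100 µM mitoxantrone as full dye displacement; higher means more dye released from RNA so lower well fluorescence.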 The following applies: r(CAG) RNA repeat, TO-PRO-1 dye displacement fluorescence; at 3 µM; hits give high values.
As to `CC(C)[C@H](NC(=O)OCc1ccccc1)C(=O)OCc1ccccc1`, the inhibition was -7.02%.

Consider `CCOc1ccccc1C(=O)N1CCC[C@@H]1C(=O)N1CCC[C@H]1C(=O)NCc1ccccc1`, for which the inhibition is -1.61%.

Regarding `O=C(Nc1ccccc1C(=O)O)c1ccc(N2C(=O)C3CC=CCC3C2=O)cc1` (stereo unspecified), the inhibition is 13.8%.

Take `CCN(CC(=O)Nc1cc(Cl)ccc1C)C(=O)Cn1c(=O)cnc2ccccc21`: the inhibition was -5.99%.

Consider `Cc1cccc(CS(=O)(=O)c2ncc(Cl)c(C(=O)Nc3ccc(F)cc3)n2)c1`, for which the inhibition is 2.26%.

In the case of `CNS(=O)(=O)c1ccc(NC(=O)C2CC(=O)N(c3ccc(Cl)cc3)C2)cc1` (stereo unspecified), the inhibition is 6.47%.

`CC(C)(C)C1C/C(=C/c2ccco2)C(=O)/C(=C/c2ccco2)C1` (stereo unspecified): the inhibition was 44.8% (active).

Turning to `CCCCOCCCNC(=O)C[C@H]1C[C@@]2(C(=O)OC)C(=C[C@H](C(C)(C)C)O[C@@H]2C)N(CCc2ccc(OC)c(OC)c2)C1=O`, the inhibition was 2.98%.

As for `Cc1cc(NS(=O)(=O)c2ccc(NC(=O)C(C)Oc3cccc(C)c3C)cc2)nc(C)n1` (stereo unspecified), the inhibition was 18.4%.

`c1csc(-c2nnc(SCc3nc4ccccc4[nH]3)o2)c1`: the inhibition was 0.42%.

`Cc1ccc(NS(=O)(=O)c2ccc(N/N=C/c3ccccc3OCC(=O)O)c([N+](=O)[O-])c2)c(C)c1`: the inhibition is 86.9% (active).

Regarding `COC(=O)C[C@@H]1CC[C@@H]2[C@@H](COc3ccc(NC(=O)Nc4ccc(F)c(F)c4)cc3C(=O)N2C)O1`, the inhibition is 3.67%.

On to `C=CCN(C)CC#Cc1ccccc1`, for which the inhibition is -0.11%.

Turning to `COCCNC(=S)Nc1cc(S(=O)(=O)N2CCOCC2)ccc1N1CCCCC1`, the inhibition is 1.62%.

As for `COc1ccc(CC(N)c2csc(NC(=O)Nc3ccc(C(C)C)cc3)n2)cc1` (stereo unspecified), the inhibition is 30.9%.

Regarding `COC(=O)C1=C(C)N(Cc2ccc(F)cc2)C(=S)NC1c1cccc(Cl)c1` (stereo unspecified), the inhibition is 3.4%.

In the case of `C/C(CC(=O)Nc1cccc(C(F)(F)F)c1)=N\NC(=O)C(=O)NCC(C)C`, the inhibition is -2.81%.

As for `Clc1cccc2c1C1CC2CCN1Cc1ccccc1` (stereo unspecified), the inhibition was 1.58%.

For `COC(=O)C1=C(C(=O)OC)C2C=C(C(C)C)C1C(=O)C2(C)O` (stereo unspecified), the inhibition is 2.51%.

`CCS(=O)(=O)c1ccc(C(=O)NC)c(Cl)c1Cl`: the inhibition was -0.44%.

In the case of `O=C(c1ccccc1)c1ccc(-c2ccccc2C(=O)NC2CCCCN(Cc3ccc(Cl)cc3)C2=O)cc1` (stereo unspecified), the inhibition is 12.5%.

With `O=C(NC1CCCCN(Cc2cccc(C(F)(F)F)c2)C1=O)c1ccccc1I` (stereo unspecified), the inhibition is -0.65%.

As to `Cc1ccc2nc(N3C(=O)C(O)=C(C(=O)c4ccco4)C3c3cccc(O)c3)sc2c1` (stereo unspecified), the inhibition was 72.6% (active).

For `CC(=O)Nc1ccc(-c2csc(NC(=O)Nc3ccccc3)n2)cc1`, the inhibition is 53.7% (active).

For `COc1ccc(-c2nn(-c3ccccc3)cc2/C=C\C(=O)Nc2ccc(C(=O)O)cc2)cc1`, the inhibition is 83.7% (active).

`CC(=O)N(c1ccc2oc(=O)sc2c1)S(=O)(=O)c1ccc(C)cc1`: the inhibition was 42.4% (active).

Take `Cc1ccnc(NS(=O)(=O)c2ccc(NC(=O)c3oc4ccc(F)cc4c3C)cc2)n1`: the inhibition is 33.3%.

In the case of `Cc1ccc2cc(/C=N/Nc3ccc(C(=O)O)cc3)c(Cl)nc2c1`, the inhibition was 41.6% (active).

On to `O=C(Nc1ccc2c(c1)CCC2)c1cccc(S(=O)(=O)Nc2ccccc2Cl)c1`, for which the inhibition was 57.2% (active).

On to `CC(C)CNc1cccc2c1S(=O)(=O)N(Cc1cn(Cc3ccccc3C(F)(F)F)nn1)Cc1ccccc1O2`, for which the inhibition is 7.51%.

Turning to `COc1ccc(CN2C/C(=C/c3ccccc3)N3C(=O)C[C@@H](c4ccccc4)N=C23)c(OC)c1`, the inhibition was 2.75%.
